Measurements as given in the supplement of paper PMC8728848.
This is one part of a sample in which the strongest signals are shown more often than they occur.

Legend:
Test in all cases: glycan array binding signal (z-score within array); higher = stronger binding
Settings in all cases: glycan notation: IUPAC condensed, linker removed
[1] = target: Fuc(a1-2)Gal(b1-3)GalNAc(b1-3)Gal
Outline: (§1)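 Negative Z-scores can be read as non-binding. The Z-score is calculated within each array and then averaged across arrays of one protein sequence at different concentrations or buffers and across linkers. Arrays, 3228 in all, were curated from the Consortium for Functional Glycomics database and kept only where the protein sequence was available.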

[2] = target: Fuc(a1-2)Gal(b1-3)[Fuc(a1-4)]GlcNAc
Outline: as §1

[3] = target: Fuc(a1-2)Gal(b1-3)[Fuc(a1-4)]GlcNAc(b1-3)[Gal(b1-4)GlcNAc(b1-6)]Gal(b1-4)Glc
Outline: as §1

[4] = target: Fuc(a1-2)Gal(b1-4)GlcNAc(b1-3)Gal(b1-4)GlcNAc(b1-2)Man(a1-3)[Fuc(a1-2)Gal(b1-4)GlcNAc(b1-3)Gal(b1-4)GlcNAc(b1-2)Man(a1-6)]Man(b1-4)GlcNAc(b1-4)GlcNAc
Outline: as §1

[5] = target: Fuc(a1-2)Gal(b1-4)[Fuc(a1-3)]GlcNAc(b1-3)Gal(b1-4)[Fuc(a1-3)]GlcNAc
Outline: as §1

[6] = target: Fuc(a1-2)[Gal(a1-3)]Gal(b1-4)GlcNAc(b1-2)Man(a1-3)[Fuc(a1-2)[Gal(a1-3)]Gal(b1-4)GlcNAc(b1-2)Man(a1-6)]Man(b1-4)GlcNAc(b1-4)GlcNAc
Outline: as §1

[7] = target: Fuc(a1-2)[Gal(a1-3)]Gal(b1-4)GlcNAc(b1-3)GalNAc
Outline: as §1

[8] = target: Fuc(a1-2)[GalNAc(a1-3)]Gal(b1-3)GlcNAc(b1-6)GalNAc
Outline: as §1

[9] = target: Fuc(a1-2)[GalNAc(a1-3)]Gal(b1-4)GlcNAc(b1-2)Man(a1-3)[Fuc(a1-2)[GalNAc(a1-3)]Gal(b1-4)GlcNAc(b1-2)Man(a1-6)]Man(b1-4)GlcNAc(b1-4)GlcNAc
Outline: as §1

[10] = target: Fuc(a1-2)[GalNAc(a1-3)]Gal(b1-4)GlcNAc(b1-3)Gal(b1-4)GlcNAc(b1-3)Gal(b1-4)GlcNAc
Outline: as §1

[11] = target: Fuc(a1-2)[GalNAc(b1-3)]Gal
Outline: as §1

[12] = target: Fuc(a1-3)[GalNAc(b1-4)]GlcNAc
Outline: as §1

[13] = target: Gal(a1-3)Gal(b1-4)GlcNAc(b1-2)Man
Outline: as §1

[14] = target: Gal(a1-3)Gal(b1-4)GlcNAc(b1-2)Man(a1-3)[Gal(a1-3)Gal(b1-4)GlcNAc(b1-2)Man(a1-6)]Man(b1-4)GlcNAc(b1-4)GlcNAc
Outline: as §1

[15] = target: Gal(a1-3)[Gal(a1-4)]Gal(b1-4)GlcNAc
Outline: as §1

[16] = target: Gal(a1-4)Gal(b1-4)Glc
Outline: as §1

[17] = target: Gal(b1-3)[Fuc(a1-4)]GlcNAc(b1-2)Man
Outline: as §1

[18] = target: Gal(b1-3)[Fuc(a1-4)]GlcNAc(b1-3)Gal(b1-3)[Fuc(a1-4)]GlcNAc
Outline: as §1

[19] = target: Gal(b1-4)GalNAc(a1-3)[Fuc(a1-2)]Gal(b1-4)GlcNAc
Outline: as §1

[20] = target: Gal(b1-4)GlcNAc(b1-2)Man
Outline: as §1

[21] = target: Gal(b1-4)GlcNAc(b1-6)GalNAc
Outline: as §1

[22] = target: Gal(b1-6)Gal
Outline: as §1

[23] = target: Gal3S(b1-3)GalNAc
Outline: as §1

[24] = target: Gal3S(b1-4)GlcNAc
Outline: as §1

[25] = target: Gal3S(b1-4)[Fuc(a1-3)]Glc6S
Outline: as §1

[26] = target: Gal3S(b1-4)[Fuc(a1-3)]GlcNAc
Outline: as §1

[27] = target: Gal4S6S(b1-4)GlcNAc
Outline: as §1

[28] = target: GalNAc(b1-4)GlcNAc(b1-2)Man
Outline: as §1

[29] = target: GalNAc(b1-4)GlcNAc6S
Outline: as §1

[30] = target: GlcNAc(b1-2)Man(a1-3)[GlcNAc(b1-4)][GlcNAc(b1-2)Man(a1-6)]Man(b1-4)GlcNAc(b1-4)[Fuc(a1-6)]GlcNAc
Outline: as §1

[31] = target: GlcNAc(b1-3)Fuc
Outline: as §1

[32] = target: GlcNAc(b1-3)Gal(b1-4)GlcNAc(b1-2)[GlcNAc(b1-3)Gal(b1-4)GlcNAc(b1-6)]Man(a1-6)[GlcNAc(b1-3)Gal(b1-4)GlcNAc(b1-2)Man(a1-3)]Man(b1-4)GlcNAc(b1-4)GlcNAc
Outline: as §1

[33] = target: GlcNAc(b1-3)[GlcNAc(b1-4)][GlcNAc(b1-6)]GlcNAc
Outline: as §1

[34] = target: GlcNAc(b1-4)GlcNAc(b1-4)GlcNAc
Outline: as §1

[35] = target: GlcNAc(b1-6)Gal(b1-4)GlcNAc
Outline: as §1

[36] = target: Man(a1-3)[Man(a1-6)]Man(b1-4)GlcNAc(b1-4)GlcNAc
Outline: as §1

[37] = target: Neu5Ac(a2-3)Gal(b1-3)GalNAc(b1-4)[Neu5Ac(a2-8)Neu5Ac(a2-3)]Gal(b1-4)Glc
Outline: as §1

[38] = target: Neu5Ac(a2-3)Gal(b1-3)GlcNAc
Outline: as §1

[39] = target: Neu5Ac(a2-3)Gal(b1-3)GlcNAc(b1-4)Gal(b1-4)Glc
Outline: as §1

[40] = target: Neu5Ac(a2-3)Gal(b1-3)[Fuc(a1-4)]GlcNAc(b1-3)Gal(b1-3)[Fuc(a1-4)]GlcNAc
Outline: as §1

[41] = target: Neu5Ac(a2-3)Gal(b1-3)[Fuc(a1-4)]GlcNAc(b1-3)Gal(b1-4)[Fuc(a1-3)]GlcNAc
Outline: as §1

[42] = target: Neu5Ac(a2-3)Gal(b1-4)[Fuc(a1-3)]GlcNAc(b1-3)GalNAc
Outline: as §1

[43] = target: Neu5Ac(a2-3)Gal(b1-4)[Fuc(a1-3)]GlcNAc(b1-6)[Gal(b1-3)]GalNAc
Outline: as §1

[44] = target: Neu5Ac(a2-6)Gal(b1-4)GlcNAc(b1-3)Gal(b1-4)[Fuc(a1-3)]GlcNAc(b1-3)Gal(b1-4)[Fuc(a1-3)]GlcNAc
Outline: as §1

[45] = target: Neu5Ac(a2-6)Gal(b1-4)GlcNAc(b1-6)[Gal(b1-3)]GalNAc
Outline: as §1

[46] = target: Neu5Gc(a2-3)Gal(b1-3)GlcNAc
Outline: as §1

[47] = target: Neu5Gc(a2-3)Gal(b1-4)Glc
Outline: as §1

B1: Blon0732mut (Bifidobacterium longum) (protein)
chain: MPTSEHKADDATRHLTLIPAPVTLEYTHGTALIGPLVTIEDADQSWETLPIEQLSDELRHRYGVTVLRRRTHGTVISLGLDSRLAHDEYTLDVSESEGIRVRGGGESGLRYGLQTLRQIIGQTSRAIPCLHIQDKPAFAVRAYSLDVTRGRVPTMEFLTWFVDQLALYKYNQFQLYVEHAFAFVELSEAWRGTDPLTAADITYLDEYCARRGIELVPSLATFGHMYMNLRTREHRGLGEFPEDADRPFSFIERMEHHTLNAADPKAHDFASRLIEEYAPLFRSKSFNIGGNETFDLGRGRSAQDAPEAGRDELYAGFVRDLCETLARHGRQPMLWADIALESPRTMDLLPGDITMLNWMYEPQIDESKIQTIATQGRRQFVCPAVRAWSRFFPDYAGAWLNTYHMALAGTKYDAEGMVVTDWGDYGHVNDPRLSVPGLCYGAQNAWNPIEIDAHEMNRRISALVYGDESGRIMDCLARIDSDGVSFPWDLAVQVLELEYGSGTGALNMDVAACMERSSGGKLTLDRTLGCDDARRRMLQWNRERIERRRDCDQVLRDCGDAFAGLDKGGLTAEFLSVMLDGQRLFNELGEELLALADGKDVGSGANRLAADLELWFERYRAQWLSVGRHAELARIAHVVWSLADILRRGAL
[1]
  glycan array binding signal (z-score): -1.26
[2]
  glycan array binding signal (z-score): 0.087
[3]
  glycan array binding signal (z-score): -0.87
[4]
  glycan array binding signal (z-score): -0.325
[5]
  glycan array binding signal (z-score): 0.489
[6]
  glycan array binding signal (z-score): -0.864
[7]
  glycan array binding signal (z-score): -0.533
[8]
  glycan array binding signal (z-score): -0.809
[9]
  glycan array binding signal (z-score): 0.397
[10]
  glycan array binding signal (z-score): 0.035
[11]
  glycan array binding signal (z-score): 0.44
[12]
  glycan array binding signal (z-score): 1.89
[13]
  glycan array binding signal (z-score): -0.505
[14]
  glycan array binding signal (z-score): 0.086
[15]
  glycan array binding signal (z-score): 5.9
[16]
  glycan array binding signal (z-score): 2.6
[17]
  glycan array binding signal (z-score): -0.411
[18]
  glycan array binding signal (z-score): -0.751
[19]
  glycan array binding signal (z-score): 0.345
[20]
  glycan array binding signal (z-score): 1.31
[21]
  glycan array binding signal (z-score): 0.168
[22]
  glycan array binding signal (z-score): -0.313
[23]
  glycan array binding signal (z-score): 1.16
[24]
  glycan array binding signal (z-score): -0.019
[25]
  glycan array binding signal (z-score): 4.3
[26]
  glycan array binding signal (z-score): 3.42
[27]
  glycan array binding signal (z-score): 2.26
[28]
  glycan array binding signal (z-score): 0.028
[29]
  glycan array binding signal (z-score): -0.46
[30]
  glycan array binding signal (z-score): -0.15
[31]
  glycan array binding signal (z-score): -1.38
[32]
  glycan array binding signal (z-score): 3.03
[33]
  glycan array binding signal (z-score): 5.26
[34]
  glycan array binding signal (z-score): -0.223
[35]
  glycan array binding signal (z-score): 0.074
[36]
  glycan array binding signal (z-score): -0.261
[37]
  glycan array binding signal (z-score): 3.81
[38]
  glycan array binding signal (z-score): -0.428
[39]
  glycan array binding signal (z-score): 0.176
[40]
  glycan array binding signal (z-score): -0.898
[41]
  glycan array binding signal (z-score): -0.002
[42]
  glycan array binding signal (z-score): 2.5
[43]
  glycan array binding signal (z-score): 0.262
[44]
  glycan array binding signal (z-score): 2.6
[45]
  glycan array binding signal (z-score): 0.982
[46]
  glycan array binding signal (z-score): -0.667
[47]
  glycan array binding signal (z-score): 2.58
